The record followed here is PubChem BioAssay (Tox21).

Records with an inconclusive call do not appear. Values without a mark were called inactive. Calls of active or inactive are those of the source. Unless noted, the call rests on the fitted dose curve; in most records, active means well fitted curve in the direction sought with a large enough effect in the repeat runs; inconclusive means weak or mixed curves; inactive means no such curve, though single readings can be large; an effect the other way counts as inactive or inconclusive.

A short description of test [1]: qHTS assay to identify aromatase inhibitors - cell viability counter screen (AID 743084).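 Further: cells stimulated with testosterone during compound exposure; nearly all actives have a fitted effect of over 55% in size.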 For orientation: Quantitative high-throughput screening tests each substance at several concentrations.
Test [2] concerns the target Aryl hydrocarbon receptor (Homo sapiens) (UniProt P35869). Briefly: qHTS assay to identify small molecule that activate the aryl hydrocarbon receptor (AhR) signaling pathway (AID 743085). Further: nearly all actives have a fitted effect of over 15% in size. Further: potency means the concentration at half of the fitted maximal effect.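 On activation: HG2L7.5c1 human HepG2 liver cells with stably integrated DRE-driven firefly reporter; series mostly up to about 70 µM.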 In a few lines:
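Reporter assay in engineered HepG2 line HG2L7.5c1, whose plasmid carries twenty dioxin responsive elements upstream of firefly luciferase. Treatment lasted 24 h at 37C; ONE-Glo luminescence gauged induction.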

Test [3] in a line: qHTS assay to identify small molecule that activate the aryl hydrocarbon receptor (AhR) signaling pathway - cell viability counter screen (AID 743086).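 Further: HepG2 liver cells carrying the AhR DRE luciferase reporter; series mostly up to about 70 µM; nearly all actives have a fitted effect of over 45% in size.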 Put shortly: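 HepG2-AhR-luc (HG2L7.5c1) cells, 4000/well, were preincubated 5 h at 37C, exposed to compound in qHTS format for 24 hr at 37C, then given CellTiter-Fluor for 30 min; viability was read as fluorescence in the reporter wells.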

Test [4] concerns the target Peroxisome proliferator-activated receptor gamma (Homo sapiens) (UniProt P37231). Put plainly: qHTS assay to identify small molecule agonists of the peroxisome proliferator-activated receptor gamma (PPARg) signaling pathway (AID 743094; active means well fitted activation curve with a large enough effect in the signal ratio in the repeat runs, not every such curve was filed as active; the % refers to the signal ratio). Put shortly: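 Following 5 h plating at 37C, PPARg-bla HEK293H cells receive compound or DMSO for 17 h; fluorescence intensity is recorded after LiveBLAzer B/G loading for 1 h at room temperature.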

Test [5] can be described thus: qHTS assay to identify small molecule antagonists of the peroxisome proliferator-activated receptor gamma (PPARg) signaling pathway - cell viability counter screen (AID 743194). Further: nearly all actives have a fitted effect of over 55% in size. The conditions noted are these: Potency: co-treated with 50 nM rosiglitazone. Put shortly:
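PPARg-UAS-bla HEK293H cells were plated, rested 5 h at 37 C, then treated with compounds plus rosiglitazone (50 nM final) for 17 h at 37 C; viability was then read by CellTiter-Glo luminescence after 30 min at room temperature.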

Test [6] can be described thus: qHTS assay for small molecule agonists of the antioxidant response element (ARE) signaling pathway (AID 743202; active means well fitted activation curve with a large enough effect in the signal ratio in the repeat runs, not every such curve was filed as active; the % refers to the signal ratio). In a few lines: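 Read-out: LiveBLAzer B/G FRET substrate fluorescence after 2 h at room temperature, following 16 h compound treatment at 37 C of HepG2 cells carrying an ARE-driven beta-lactamase reporter.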
Test [7] can be described thus: qHTS assay for small molecule agonists of the antioxidant response element (ARE) signaling pathway - cell viability counter screen (AID 743203; calls by dose curve; further: nearly all actives have a fitted effect of over 55% in size). In a few lines:
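Compounds in DMSO were pinned onto ARE-bla HepG2 cells plated 5 hrs earlier at 2,000 cells/well. Sixteen hours later at 37C/5% CO2, CellTiter-Glo was added and luminescence measured after 30 min at room temperature.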

A short description of test [8]: qHTS assay for small molecule activators of the heat shock response signaling pathway - cell viability counter screen (AID 743209). Further: nearly all actives have a fitted effect of over 50% in size. In a few lines: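 Counter screen for cytotoxicity in HeLa HSE-bla reporter cells. Treatment was 5 h at 37 C; viability was detected by luminescent ATP assay (CellTiter-Glo) in the same wells as the beta-lactamase read.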
Test [9] can be described thus: qHTS assay for small molecule activators of the heat shock response signaling pathway (AID 743210; active means well fitted activation curve with a large enough effect in the signal ratio in the repeat runs, with a control signal flat, not every such curve was filed as active; the % refers to the signal ratio; further: series mostly up to about 63 µM). Put shortly:
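HSE-bla HeLa cells (beta-lactamase reporter under heat shock response elements) were exposed to compounds for 5 h at 37 C, then loaded with LiveBLAzer B/G FRET substrate for 2.5 h at room temperature before fluorescence reading.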

Test [10] is described as follows: qHTS assay to identify small molecule agonists of the peroxisome proliferator-activated receptor delta (PPARd) signaling pathway - cell viability counter screen (AID 743211). Further: nearly all actives have a fitted effect of over 55% in size. In a few lines: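 Multiplexed format: after the 2 h room-temperature LiveBLAzer B/G FRET step, CellTiter-Glo was added to the same wells. Luminescence after 30 min gave cell viability; compound exposure was 17 h at 37C.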

The target of test [11] is Peroxisome proliferator-activated receptor delta (Homo sapiens) (UniProt Q03181). Briefly: qHTS assay to identify small molecule agonists of the peroxisome proliferator-activated receptor delta (PPARd) signaling pathway (AID 743212; calls by dose curve). In a few lines: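 GeneBLAzer PPARd UAS-bla HEK293H cells (beta-lactamase reporter under UAS control), plated and rested 5 h at 37 C, then exposed to compounds in DMSO at 37 C; LiveBLAzer B/G FRET substrate added, 2 h room temperature, fluorescence read.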

Test [12] can be described thus: qHTS assay to identify small molecule agonists of the farnesoid-X-receptor (FXR) signaling pathway - cell viability counter screen (AID 743218). Further: nearly all actives have a fitted effect of over 45% in size. Put shortly: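 After 16 h at 37 C with test compounds, FXR-bla HEK 293T cells were given LiveBLAzer B/G substrate for 2 h at RT and then CellTiter-Glo; luminescence was taken after 30 min.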
In test [13] the target is Vitamin D3 receptor (Homo sapiens) (UniProt P11473). Put plainly: qHTS assay to identify small molecule agonists of the vitamin D receptor (VDR) signaling pathway (AID 743222; calls by dose curve). Put shortly:
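VDR-bla cells were seeded, left 4 h, treated with compounds in DMSO for 16 h, incubated 2 h at RT with B/G FRET substrate, and read for fluorescence.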

Test [14] shares this target. Put plainly: qHTS assay to identify small molecule antagonists of the vitamin D receptor (VDR) signaling pathway (AID 743223; active means well fitted inhibition curve with a large enough effect in the signal ratio in the repeat runs, not every such curve was filed as active; the % refers to the signal ratio). In a few lines:
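After VDR-bla cells are plated and left 4 h at 37C, DMSO-dissolved compounds and 3 nM (final) calcitriol agonist are added. Incubation continues 16 h at 37C; FRET beta-lactamase substrate then develops 2 h at room temperature.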

The target in test [15] is Peroxisome proliferator-activated receptor gamma (Homo sapiens) (UniProt P37231). Briefly: qHTS assay to identify small molecule antagonists of the peroxisome proliferator-activated receptor gamma (PPARg) signaling pathway (AID 743191; calls by dose curve; further: series mostly up to about 63 µM; nearly all actives have a fitted effect of over 30% in size). Put shortly:
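GeneBLAzer PPARg UAS-bla HEK293H cells carrying a UAS-driven beta-lactamase reporter were plated at 3000 cells/well, preincubated 5 h at 37C, then given compound for 17 h at 37C; LiveBLAzer B/G FRET substrate was read after 1 h at room temperature.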

A short description of test [16]: qHTS assay to identify small molecule antagonists of the peroxisome proliferator-activated receptor delta (PPARd) signaling pathway - cell viability counter screen (AID 743213). Further: nearly all actives have a fitted effect of over 50% in size. In a few lines: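 PPARd-bla HEK293H cells (3000/well) got compound plus 300 nM L165041 agonist for 17 h at 37 C. Viability in the same wells came from CellTiter-Glo luminescence after 30 min at room temperature.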

Test [17] deals with Peroxisome proliferator-activated receptor delta (Homo sapiens) (UniProt Q03181). Put plainly: qHTS assay to identify small molecule antagonists of the peroxisome proliferator-activated receptor delta (PPARd) signaling pathway (AID 743215; active means well fitted inhibition curve with a large enough effect in the signal ratio in the repeat runs, not every such curve was filed as active; the % refers to the signal ratio;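 further: cells stimulated with agonist L165041 at 300 nM final during compound exposure; series mostly up to about 62 µM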). Put shortly: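 With L165041 present at 300 nM final, compounds were incubated 17 h at 37 C on PPARd UAS-bla HEK293H cells. A FRET-based beta-lactamase substrate was then applied for 2 h at room temperature and fluorescence intensity recorded.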

Test [18] concerns the target Bile acid receptor (Homo sapiens) (UniProt Q96RI1). Briefly: qHTS assay to identify small molecule antagonists of the farnesoid-X-receptor (FXR) signaling pathway (AID 743217; active means well fitted inhibition curve with a large enough effect in the signal ratio in the repeat runs, not every such curve was filed as active; the % refers to the signal ratio). In a few lines: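 In this cell-based antagonist screen, inhibition of CDCA-driven (50 uM final) UAS-beta-lactamase expression in HEK 293T cells was measured by FRET fluorescence following 16 h compound exposure at 37 °C.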

Test [19] has the same target. Put plainly: qHTS assay to identify small molecule agonists of the farnesoid-X-receptor (FXR) signaling pathway (AID 743220; active means well fitted activation curve with a large enough effect in the signal ratio in the repeat runs, not every such curve was filed as active; the % refers to the signal ratio). In a few lines: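 Beta-lactamase reporter under UAS control in GeneBLAzer FXR HEK 293T cells (5000/well) measured with LiveBLAzer FRET substrate after 2 h at room temperature. Compound exposure lasted 16 h at 37C.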
Test [20] in a line: qHTS assay to identify small molecule antagonists of the farnesoid-X-receptor (FXR) signaling pathway - cell viability counter screen (AID 743221; active means well fitted cell-killing curve with a large enough effect in the repeat runs, not every such curve was filed as active; further: nearly all actives have a fitted effect of over 50% in size). Put shortly: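 CellTiter-Glo, 30 min RT, luminescence; same wells as the LiveBLAzer FRET read. Cells: FXR-UAS-bla HEK 293T. Treatment: compound with chenodeoxycholic acid 50 uM final, 16 h at 37 C.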

Chain of Aryl hydrocarbon receptor (Homo sapiens) (P35869 whole entry, looked up): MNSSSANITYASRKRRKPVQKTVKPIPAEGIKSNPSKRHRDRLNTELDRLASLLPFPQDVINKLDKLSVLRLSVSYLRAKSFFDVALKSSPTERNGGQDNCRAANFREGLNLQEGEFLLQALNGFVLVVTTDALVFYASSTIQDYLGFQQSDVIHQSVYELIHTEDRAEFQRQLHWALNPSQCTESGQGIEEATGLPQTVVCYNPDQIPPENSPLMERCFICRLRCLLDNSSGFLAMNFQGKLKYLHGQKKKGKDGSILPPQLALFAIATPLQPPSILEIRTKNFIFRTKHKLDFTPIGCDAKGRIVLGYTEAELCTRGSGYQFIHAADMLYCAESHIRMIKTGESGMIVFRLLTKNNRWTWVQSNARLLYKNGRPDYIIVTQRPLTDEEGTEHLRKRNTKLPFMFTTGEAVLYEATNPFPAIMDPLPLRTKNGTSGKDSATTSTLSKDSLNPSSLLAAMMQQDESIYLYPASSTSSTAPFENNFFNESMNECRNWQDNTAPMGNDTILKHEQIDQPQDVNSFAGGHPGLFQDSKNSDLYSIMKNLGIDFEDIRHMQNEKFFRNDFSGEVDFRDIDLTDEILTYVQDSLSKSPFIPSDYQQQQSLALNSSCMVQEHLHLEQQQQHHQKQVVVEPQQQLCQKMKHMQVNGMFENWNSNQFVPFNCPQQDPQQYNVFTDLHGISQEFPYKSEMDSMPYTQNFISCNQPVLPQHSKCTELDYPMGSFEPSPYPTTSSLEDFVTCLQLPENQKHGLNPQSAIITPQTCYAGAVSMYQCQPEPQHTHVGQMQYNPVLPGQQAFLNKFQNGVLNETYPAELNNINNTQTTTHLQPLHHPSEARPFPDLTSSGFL
Chain of Bile acid receptor (Homo sapiens) (Q96RI1 whole entry, looked up): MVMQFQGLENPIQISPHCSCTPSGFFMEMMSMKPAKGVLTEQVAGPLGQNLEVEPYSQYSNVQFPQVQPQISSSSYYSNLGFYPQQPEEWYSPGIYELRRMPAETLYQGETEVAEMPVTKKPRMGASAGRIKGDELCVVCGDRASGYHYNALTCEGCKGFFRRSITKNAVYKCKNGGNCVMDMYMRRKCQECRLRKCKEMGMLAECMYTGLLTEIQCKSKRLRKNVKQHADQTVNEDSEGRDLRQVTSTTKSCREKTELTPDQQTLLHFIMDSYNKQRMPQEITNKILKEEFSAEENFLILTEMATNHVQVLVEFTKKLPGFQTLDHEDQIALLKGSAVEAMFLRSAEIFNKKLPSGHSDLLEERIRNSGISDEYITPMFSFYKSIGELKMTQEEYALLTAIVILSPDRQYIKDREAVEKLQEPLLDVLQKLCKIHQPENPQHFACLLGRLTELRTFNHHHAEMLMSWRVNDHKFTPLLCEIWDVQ
Chain of Peroxisome proliferator-activated receptor gamma (Homo sapiens) (P37231 whole entry, looked up): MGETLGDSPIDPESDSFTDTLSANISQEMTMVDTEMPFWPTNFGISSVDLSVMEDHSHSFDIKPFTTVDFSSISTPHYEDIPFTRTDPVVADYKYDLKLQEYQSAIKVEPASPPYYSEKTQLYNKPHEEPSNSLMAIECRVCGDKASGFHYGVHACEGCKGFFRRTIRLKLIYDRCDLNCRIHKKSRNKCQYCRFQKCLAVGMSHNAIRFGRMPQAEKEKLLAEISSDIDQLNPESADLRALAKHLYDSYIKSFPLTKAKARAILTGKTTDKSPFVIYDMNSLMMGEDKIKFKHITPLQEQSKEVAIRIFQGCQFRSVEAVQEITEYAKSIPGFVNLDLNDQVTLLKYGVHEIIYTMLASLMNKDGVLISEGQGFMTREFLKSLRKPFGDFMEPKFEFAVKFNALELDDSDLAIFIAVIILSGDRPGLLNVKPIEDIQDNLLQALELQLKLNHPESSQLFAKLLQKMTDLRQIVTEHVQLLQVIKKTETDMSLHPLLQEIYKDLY
Chain of Vitamin D3 receptor (Homo sapiens) (P11473 whole entry, looked up): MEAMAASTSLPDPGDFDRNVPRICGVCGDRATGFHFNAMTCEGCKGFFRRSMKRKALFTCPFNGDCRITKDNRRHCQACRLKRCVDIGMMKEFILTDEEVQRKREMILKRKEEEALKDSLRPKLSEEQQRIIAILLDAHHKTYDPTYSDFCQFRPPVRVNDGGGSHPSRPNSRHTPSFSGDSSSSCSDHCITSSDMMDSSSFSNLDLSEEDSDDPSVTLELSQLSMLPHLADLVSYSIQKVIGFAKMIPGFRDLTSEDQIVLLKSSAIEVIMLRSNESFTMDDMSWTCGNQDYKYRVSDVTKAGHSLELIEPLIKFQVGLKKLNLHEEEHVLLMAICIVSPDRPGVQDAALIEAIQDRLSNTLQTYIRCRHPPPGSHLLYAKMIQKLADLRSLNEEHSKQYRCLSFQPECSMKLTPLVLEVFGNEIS
Chain of Peroxisome proliferator-activated receptor delta (Homo sapiens) (Q03181 whole entry, looked up): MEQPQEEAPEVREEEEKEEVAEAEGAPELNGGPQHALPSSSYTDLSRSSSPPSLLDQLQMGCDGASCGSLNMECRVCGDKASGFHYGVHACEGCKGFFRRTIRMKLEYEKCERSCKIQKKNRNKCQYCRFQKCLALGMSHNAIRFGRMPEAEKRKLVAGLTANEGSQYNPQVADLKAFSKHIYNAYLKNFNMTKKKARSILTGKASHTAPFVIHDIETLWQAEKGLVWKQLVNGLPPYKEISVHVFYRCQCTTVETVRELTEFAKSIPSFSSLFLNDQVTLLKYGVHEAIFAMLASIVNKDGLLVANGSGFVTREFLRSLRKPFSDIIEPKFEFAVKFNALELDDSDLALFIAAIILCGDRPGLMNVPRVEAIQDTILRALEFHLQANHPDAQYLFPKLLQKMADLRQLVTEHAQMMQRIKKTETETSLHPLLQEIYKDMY

With `Nc1nc(=S)[nH][nH]1`, the Potency result in [1], in test [2], in [3], in test [4], in test [5] and in test [6] was “inactive” in each case. Moreover, the Potency entry in [7], in [8], in test [10] and in test [12] was “inactive” throughout. Besides, the call in test [9], in [11], in [13] and in [14] was inactive.

As to `CCCCCCCCOC(=O)c1ccc(C(=O)OCCCCCCCC)c(C(=O)OCCCCCCCC)c1`, the Potency result in test [1], in test [2], in test [3], in test [4], in test [15] and in [5] was “inactive” throughout. In addition, the Potency entry in [7], in [8], in [10], in [16], in [17] and in test [18] was “inactive” in each case. Moreover, the Potency result in test [12] was “inactive”. For the same molecule, the molecule was classed as inactive in [11] and in [19].

As to `CCOP(=S)(OCC)Oc1cc(Cl)c(Br)cc1Cl`, the Potency entry in [1], in test [3], in test [4], in test [15], in test [6] and in [7] was “inactive” throughout. Further, the Potency result in test [8] and in test [12] was “inactive” throughout. In test [2], the Potency is 9.69 µM (active). In addition, the call in test [9], in test [11], in [19], in [13] and in test [14] was inactive.

As to `CN1C(=O)NC(=O)C(C)(C2=CCCCC2)C1=O` (centres undefined), the Potency entry in test [1], in [2], in test [3], in test [4], in [5] and in test [6] was “inactive” throughout. The Potency result in test [7], in test [8], in test [10], in test [16] and in [20] was “inactive” in each case. Besides, the result in test [9] and in [11] was inactive.

For `Cc1c(F)c(F)c(COC(=O)C2C(/C=C(\Cl)C(F)(F)F)C2(C)C)c(F)c1F` (centres undefined), the Potency result in test [1], in test [2], in test [3], in test [4], in test [15] and in test [5] was “inactive” throughout. Also, the Potency entry in test [8], in test [10], in test [17], in [12] and in [20] was “inactive” throughout. In addition, the molecule was classed as inactive in [9], in [19], in test [13] and in test [14].

`CCN(C)N=O`: the Potency result in test [1], in [2], in test [3], in test [4], in test [15] and in test [5] was “inactive” throughout. Besides, the Potency result in [8], in test [10], in test [16], in test [17], in test [12] and in test [20] was “inactive” in each case. Further, the molecule was called inactive in test [9], in [11], in test [13] and in test [14].

On to `CC(O)(CS(=O)(=O)c1ccc(F)cc1)C(=O)Nc1ccc(C#N)c(C(F)(F)F)c1` (centres undefined), for which the Potency result in test [1], in [2], in test [3], in test [4], in test [15] and in [5] was “inactive” throughout. The Potency entry in [8], in test [10], in test [17], in test [12] and in test [20] was “inactive” throughout. The result in test [9], in test [11], in [13] and in test [14] was inactive.

Regarding `N#CCc1ccccc1`, the Potency result in test [1], in test [2], in [3], in [4], in [15] and in [5] was “inactive” in each case. The Potency entry in [8], in test [10], in [16], in test [17], in [12] and in test [20] was “inactive” throughout. The result in test [11], in test [13] and in test [14] was inactive.

With `CC(=O)NC1CCSC1=O` (centres undefined), the Potency entry in test [1], in test [2], in test [3], in [4], in test [15] and in [6] was “inactive” throughout. Also, the Potency result in test [7], in test [8], in test [10], in test [16], in test [17] and in test [12] was “inactive” each time. Further, in [20], the Potency entry is “inactive”. The outcome in [9], in test [11], in test [13] and in [14] was inactive.

On to `Clc1ccc(C(OCCN2CCCCC2)c2ccccc2)cc1` (centres undefined), for which the Potency result in test [1], in test [2], in test [3], in test [4], in test [15] and in [5] was “inactive” throughout. Further, in test [20], the Potency entry is “inactive”. The molecule was called inactive in test [9], in [13] and in [14].
